{"source": "PubChem BioAssay (EPA / NIEHS)", "note": "“And” between values parts separate entries of the source, which are not always exact repeats. Identical values can stand only once. More than one record can exist for a structure, and the calls need not agree. The source made the active and inactive calls. The calls were made as follows: active = hit-call score of the fitted dose curve at least 0.9, where 1 is the maximum; inactive = score below 0.9.", "data": [{"assay": "ATG_MRE_CIS: Attagene CIS-FACTORIAL HepG2 Assay for human Metal Responsive Element (MRE) (AID 2282954)", "settings": "HepG2 MRE cis-reporter transcription, Attagene multiplex; actives raise or lower the signal", "experimental": "ATG_CIS is a cell-based, multiplexed-readout assay that uses HepG2, a human liver cell line, with measurements taken at 24 hours after chemical dosing in a 24-well plate.ATG_MRE_CIS is one of 52 assay component(s) measured or calculated from the ATG_CIS assay. It is designed to make measurements of mRNA induction, a form of inducible reporter, as detected with fluorescence intensity signals by Reverse transcription polymerase chain reaction (RT-PCR) and Capillary electrophoresis technology.Data from the assay component ATG_MRE_CIS was analyzed into 1 assay endpoint. This assay endpoint, ATG_MRE_CIS, was analyzed with bidirectional fitting relative to DMSO as the negative control and baseline of activity. Using a type of inducible reporter, measures of mRNA for gain or loss-of-signal activity can be used to understand the reporter gene at the transcription factor-level as they relate to the gene MTF1. Furthermore, this assay endpoint can be referred to as a primary readout, because this assay has produced multiple assay endpoints where this one serves a reporter gene function. To generalize the intended target to other relatable targets, this assay endpoint is annotated to the dna binding intended target family, where the subfamily is zinc finger.\nHuman liver HepG2 cells are transiently transfected with multiple reporter transcription units (MRTUs) in 6-well plates using FuGene 6 reagent (Roche; 3 ml FuGene/1 mg DNA). The MRTU constructs are regulated by a cis-regulating element (promoter). […] A major difference between the CIS and TRANS system is that in CIS activities of endogenous TFs are measured, whereas the TRANS assay evaluates changes in activities of exogenous, chimeric NR-Gal4 proteins. […] At the end of 24 hour incubation, total RNA was isolated using TriZol reagent (Invitrogen). The isolated RNA is then reverse-transcribed using oligo(dT) primer and Mo-MLV reverse transcriptase (Invitrogen) with DNAse I (Ambion) treatment for 30 min. The one-tenth of the produced cDNA was amplified by PCR using Taq DNA polymerase (Invitrogen) and two reporter sequence-specific primers. The PCR products were fluorescently labeled by primer extension with 6-arboxyfluorescein (6-FAM) 5'-labeled reporter sequence-specific primer (2 min at 95 C, 20 s at 68 C and 10 min at 72 C) and these products were digested with 5U of HpaI (New England Biolabs) for 2h at 37 C. The fragments were purified using Qiaquick PCR columns (Qiagen), analyzed on an ABI 3130xL genetic analyzer (Applied Biosystems) with peak positions identified by using a set of X-rhodamine (ROX)-labeled MapMarker1000 molecular weight standards (BioVentures). The raw capillary electrophoresis data was processed using Attagraph software (Attagene).", "values": [{"smiles": "CCC(C)(C)c1cc(O)c(C(C)(C)CC)cc1O", "AC50": "16.2 µM (active)"}, {"smiles": "CC(=O)c1ccc2ccccc2c1", "outcome": "inactive"}, {"smiles": "COc1ccc2[nH]cc(CCNC(C)=O)c2c1", "outcome": "inactive"}, {"smiles": "O=C1CCCCCCCCCCCC(=O)OCCO1", "outcome": "inactive"}, {"smiles": "CC(O)CN", "note": "(stereo not given)", "outcome": "inactive"}, {"smiles": "C[N+](C)(C)CCO", "outcome": "inactive"}, {"smiles": "CCCC1CCOC(C)S1", "note": "(stereo not given)", "outcome": "inactive"}, {"smiles": "O=Cc1ccccc1O", "outcome": "inactive"}, {"smiles": "C=COCC1CCC(COC=C)CC1", "note": "(stereo not given)", "outcome": "inactive"}, {"smiles": "O=S(=O)(O)c1cc(S(=O)(=O)O)c2c(N=Nc3ccccc3)c(O)ccc2c1", "outcome": "inactive"}, {"smiles": "CCOC(=O)CC1(C)OCC(C)O1", "note": "(stereo not given)", "outcome": "inactive"}, {"smiles": "CCCCN(CCCC)CCCCCCN(CCCC)CCCC", "outcome": "inactive"}, {"smiles": "C=CC(C)(CCC=C(C)C)OC(=O)CC", "note": "(stereo not given)", "outcome": "inactive"}, {"smiles": "O=C1OC2(c3ccc(O)cc3Oc3cc(O)ccc32)c2ccccc21", "outcome": "inactive"}, {"smiles": "Brc1cc(Br)cc(Br)c1", "outcome": "inactive"}, {"smiles": "CCCCOCCOC(=O)c1ccccc1C(=O)OCCOCCCC", "AC50": "23.4 µM (active)"}, {"smiles": "CC(C)=CC(=O)O", "outcome": "inactive"}, {"smiles": "O=C(O)c1cccc(Cl)n1", "outcome": "inactive"}, {"smiles": "CC(C)Cc1ccccc1", "outcome": "inactive"}, {"smiles": "COC(=O)C(C)Oc1ccc(Oc2ncc(C(F)(F)F)cc2Cl)cc1", "note": "(stereo not given)", "AC50": "100 µM (active)"}, {"smiles": "C=CCCCCCCCCC(=O)OCC", "outcome": "inactive"}, {"smiles": "CCCCCCOC(C)=O", "outcome": "inactive"}, {"smiles": "C#C[C@]1(O)CC[C@H]2[C@@H]3CCc4cc(O)ccc4[C@H]3CC[C@@]21C", "AC50": "52.1 µM (active) [middle of 4 runs]", "outcome": "inactive"}, {"smiles": "CC/C=C\\C#N", "outcome": "inactive"}, {"smiles": "CCCCCCCCCCCCCC(=O)OCC", "outcome": "inactive"}, {"smiles": "CCNC(=S)NCC", "outcome": "inactive"}, {"smiles": "CN1CCc2cccc3c2[C@H]1Cc1ccc(O)c(O)c1-3", "outcome": "inactive"}, {"smiles": "CC(=N[Si](C)(C)C)O[Si](C)(C)C", "outcome": "inactive"}, {"smiles": "CC/C(=C(\\c1ccccc1)c1ccc(OCCN(C)C)cc1)c1ccccc1", "outcome": "inactive"}, {"smiles": "C[C@]12CC[C@@H]3c4ccc(O)cc4CC[C@H]3[C@@H]1CC[C@@H]2O", "outcome": "inactive", "AC50": "31.8 µM (active) and 21 µM (active) and 25.8 µM (active)"}, {"smiles": "NC(=O)c1cccnc1", "outcome": "inactive"}, {"smiles": "CC(C)C(=O)c1ccccc1", "outcome": "inactive"}, {"smiles": "CC(CO)(CO)[N+](=O)[O-]", "outcome": "inactive"}, {"smiles": "COc1cc(OC)c2ccc(=O)oc2c1", "outcome": "inactive"}, {"smiles": "CCCCN(CCO)CCO", "outcome": "inactive"}, {"smiles": "c1ccc2scnc2c1", "outcome": "inactive"}, {"smiles": "N#CCCCC(C#N)CCC#N", "note": "(stereo not given)", "outcome": "inactive"}, {"smiles": "CCCCCCCCCCCCS", "outcome": "inactive"}]}]}
